Where a name gives a salt, the structure may show the parent alone.
Assays:
Settings in all cases: incubation time: 27 h, anaerobic, 37 °C;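 for the amine columns active = adjusted P below 0.05 in both replicates with a change the same way and a mean fold change under 0.8 or over 1.25; inactive = the rest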
[1] = system: Clostridium sporogenes DSM 1664; assay: growth (OD595) fold change vs plate DMSO controls (fold change (ratio)); higher = more growth
In short: (§1)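 Absorbance at 595 nm was read after shaking the anaerobic mGAM cultures, which had grown in 96-well plates for 27 h at 37 °C. After blank subtraction and background correction against 20 µM compound solutions in water, a calibration factor of 5 gave OD values. Growth is the fold change against the median of the plate's DMSO controls. Values are the mean of 2 biological replicates, with fold changes above 1.5 set to NA.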

[2] = system: Escherichia coli IAI1; assay: as above
In short: as §1

[3] = system: Klebsiella aerogenes DSM 30053; assay: as above
In short: as §1

[4] = system: Ruminococcus gnavus DSM 108212; assay: as above
In short: as §1

[5] = system: Klebsiella aerogenes DSM 30053; assay: fold change of Histamine concentration vs plate DMSO controls (fold change (ratio)); higher = more amine produced, active = hit call of the paper (significant change in both replicates, either direction)
In short: (§2)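 In 80 µL wells, cultures of four gut bacterial strains in mGAM started at OD 0.1 before a 1:1 dilution and grew anaerobically at 37 °C for 27 h. Compounds were added to 20 µM final, except sweeteners at 50 µM final. After extraction of whole cultures with cold acetonitrile/methanol plus 0.1% formic acid and centrifugation, amines were measured by LC–triple-quadrupole MS in dynamic MRM mode against external calibration curves, with within-batch drift correction. Values give fold change over DMSO controls on the same plate, averaged across 2 biological replicates.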

[6] = system: Clostridium sporogenes DSM 1664; assay: fold change of Tryptamine concentration vs plate DMSO controls (fold change (ratio)); higher = more amine produced, active = hit call of the paper (significant change in both replicates, either direction)
In short: as §2

[7] = system: Ruminococcus gnavus DSM 108212; assay: as above
In short: as §2

[8] = system: Escherichia coli IAI1; assay: fold change of Putrescine concentration vs plate DMSO controls (fold change (ratio)); higher = more amine produced, active = hit call of the paper (significant change in both replicates, either direction)
In short: as §2

[9] = system: Klebsiella aerogenes DSM 30053; assay: as above
In short: as §2

[10] = system: Escherichia coli IAI1; assay: fold change of Cadaverine concentration vs plate DMSO controls (fold change (ratio)); higher = more amine produced, active = hit call of the paper (significant change in both replicates, either direction)
In short: as §2

[11] = system: Klebsiella aerogenes DSM 30053; assay: as above
In short: as §2

[12] = system: Ruminococcus gnavus DSM 108212; assay: fold change of 2-Phenylethylamine concentration vs plate DMSO controls (fold change (ratio)); higher = more amine produced, active = hit call of the paper (significant change in both replicates, either direction)
In short: as §2

| SMILES | growth [1] | growth [2] | growth [3] | growth [4] | fold change of Histamine concentration [5] | fold change of Tryptamine concentration [6] | fold change of Tryptamine concentration [7] | fold change of Putrescine concentration [8] | fold change of Putrescine concentration [9] | fold change of Cadaverine concentration [10] | fold change of Cadaverine concentration [11] | fold change of 2-Phenylethylamine concentration [12] |
| --- | --- | --- | --- | --- | --- | --- | --- | --- | --- | --- | --- | --- |
| CN1CCc2cccc3c2[C@H]1Cc1ccc(O)c(O)c1-3 [R(-) Apomorphine hydrochloride hemihydrate] (20 µM) | 1.05 | 1.03 | 1.05 | 1.17 | 1.02 (inactive) | 0.988 (inactive) | 0.997 (inactive) | 0.98 (inactive) | 0.978 (inactive) | 1.04 (inactive) | 0.992 (inactive) | 1.01 (inactive) |
| CCCNC(C)(C)COC(=O)c1ccccc1 [Meprylcaine hydrochloride] (20 µM) | 0.985 | 1.02 | 0.991 | 1.17 | 1.02 (inactive) | 1.01 (inactive) | 1.04 (inactive) | 1.01 (inactive) | 1 (inactive) | 1.04 (inactive) | 0.991 (inactive) | 1.01 (inactive) |
| CCOC(=O)[C@H](CCc1ccccc1)N[C@@H](C)C(=O)N1CCC[C@H]1C(=O)O [Enalapril maleate] (20 µM) | 1.07 | 1.07 | 1.05 | 1.15 | 0.936 (inactive) | 1 (inactive) | 1.09 (inactive) | 1.03 (inactive) | 0.959 (inactive) | 0.967 (inactive) | 1.02 (inactive) | 1.1 (inactive) |
| CN1c2cc(O)c(N=NC(N)=O)cc2CC1S(=O)(=O)O (configuration not stated) [Carbazochrome sodium sulfonate] (20 µM) | 1.05 | 1.01 | 1.04 | 0.901 | 1.06 (inactive) | 0.976 (inactive) | 1.08 (inactive) | 1.01 (inactive) | 0.905 (inactive) | 0.975 (inactive) | 1.2 (inactive) | 1.21 (inactive) |
| CC(C(=O)O)c1ccc(C(=O)c2ccccc2)s1 (configuration not stated) [Tiaprofenic acid] (20 µM) | 0.955 | 1.1 | 0.987 | 1.16 | 0.995 (inactive) | 0.993 (inactive) | 1.04 (inactive) | 1.08 (inactive) | 1.01 (inactive) | 0.966 (inactive) | 0.988 (inactive) | 1.07 (inactive) |
| C[C@]12CC[C@@H]3c4ccc(O)cc4CC[C@H]3[C@@H]1CC[C@@H]2O [Estradiol-17 beta] (20 µM) | 1.22 | 1.01 | 1.14 | 1.17 | 1.03 (inactive) | 0.984 (inactive) | 1.04 (inactive) | 0.989 (inactive) | 1 (inactive) | 1 (inactive) | 1 (inactive) | 1.04 (inactive) |
| C/C(=C(\CCOP(=O)(O)O)SC(=O)c1ccccc1)N(C=O)Cc1cnc(C)nc1N [Benfotiamine] (20 µM) | 0.989 | 0.98 | 1.03 | 1.05 | 0.984 (inactive) | 1.01 (inactive) | 0.96 (inactive) | 0.942 (inactive) | 1 (inactive) | 1.04 (inactive) | 1 (inactive) | 0.959 (inactive) |
| C[C@@H](c1ncncc1F)[C@](O)(Cn1cncn1)c1ccc(F)cc1F [Voriconazole] (20 µM) | 0.883 | 0.997 | 1.02 | 0.932 | 0.988 (inactive) | 1.07 (inactive) | 1.01 (inactive) | 1.02 (inactive) | 0.999 (inactive) | 0.988 (inactive) | 1 (inactive) | 0.991 (inactive) |
| CCOC(=O)[N-]c1c[n+](N2CCOCC2)no1 [Molsidomine] (20 µM) | 0.839 | 1.04 | 0.98 | 0.196 | 1.03 (inactive) | 1.19 (inactive) | 0.153 (active) | 0.994 (inactive) | 1.02 (inactive) | 0.951 (inactive) | 1 (inactive) | 0.14 (active) |
| Cc1ccc(S(=O)(=O)NCl)cc1 [Chloramine-T hydrate] (20 µM) | 0.97 | 0.978 | 1.11 | 1.07 | 0.912 (inactive) | 0.931 (inactive) | 0.992 (inactive) | 1.01 (inactive) | 1.03 (inactive) | 1.01 (inactive) | 1.02 (inactive) | 0.935 (inactive) |
| CC=C(C)C(=O)OC1C(OC(C)=O)C2(CO)C(O)CC3(C)C(=CCC4C5(C)CCC(OC6OC(C(=O)O)C(OC7OC(CO)C(O)C(O)C7O)C(O)C6OC6OC(CO)C(O)C(O)C6O)C(C)(CO)C5CCC43C)C2CC1(C)C (stereo not drawn) [Beta-Escin] (20 µM) | 0.94 | 1 | 1.01 | 1.01 | 1.01 (inactive) | 0.988 (inactive) | 0.982 (inactive) | 0.986 (inactive) | 0.994 (inactive) | 1.01 (inactive) | 1 (inactive) | 0.953 (inactive) |
| OCCN1CCN(CCCN2c3ccccc3Sc3ccc(C(F)(F)F)cc32)CC1 [Fluphenazine dihydrochloride] (20 µM) | 1.03 | 1.13 | 1.05 | 0.85 | 0.925 (inactive) | 1.22 (inactive) | 0.878 (inactive) | 1.09 (inactive) | 0.982 (inactive) | 1.11 (inactive) | 1.03 (inactive) | 0.869 (inactive) |
| Cc1c(NC(C)C)c(=O)n(-c2ccccc2)n1C [Isopyrin hydrochloride] (20 µM) | 1.12 | 1.02 | 1.02 | 1 | 0.951 (inactive) | 1.03 (inactive) | 1.2 (inactive) | 1.14 (inactive) | 0.943 (inactive) | 1.02 (inactive) | 1 (inactive) | 1.32 (inactive) |
| OC(CCN1CCCCC1)(c1ccccc1)C1CC2C=CC1C2 (configuration not stated) [Biperiden hydrochloride] (20 µM) | 1.01 | 1.01 | 1.17 | 0.975 | 0.911 (inactive) | 0.995 (inactive) | 0.916 (inactive) | 1.04 (inactive) | 0.999 (inactive) | 0.899 (inactive) | 1.01 (inactive) | 0.935 (inactive) |
| COc1ccc2[nH]c([S+]([O-])Cc3ncc(C)c(OC)c3C)nc2c1 (configuration not stated) [Omeprazole] (20 µM) | 1.05 | 0.96 | 1.01 | 1.2 | 0.936 (inactive) | 1.02 (inactive) | 1.01 (inactive) | 0.97 (inactive) | 1.01 (inactive) | 1 (inactive) | 1 (inactive) | 1.02 (inactive) |
| CC(=O)O[C@H]1C(=O)[C@@]2(C)[C@H]([C@H](OC(=O)c3ccccc3)[C@]3(O)C[C@H](OC(=O)[C@H](O)[C@@H](NC(=O)c4ccccc4)c4ccccc4)C(C)=C1C3(C)C)[C@]1(OC(C)=O)CO[C@@H]1C[C@@H]2O [Paclitaxel] (20 µM) | 1.04 | 1.03 | 1.05 | 0.944 | 0.885 (inactive) | 0.975 (inactive) | 1.08 (inactive) | 1.04 (inactive) | 0.969 (inactive) | 1.03 (inactive) | 1.03 (inactive) | 1.07 (inactive) |
| CN1CCN(C2=Nc3cc(Cl)ccc3Nc3ccccc32)CC1 [Clozapine] (20 µM) | 1.01 | 0.997 | 0.984 | 0.688 | 1.01 (inactive) | 1.02 (inactive) | 0.947 (inactive) | 1.02 (inactive) | 0.989 (inactive) | 0.889 (inactive) | 1 (inactive) | 0.92 (inactive) |
| CC[C@H]1OC(=O)[C@H](C)[C@@H](O[C@H]2C[C@@](C)(OC)[C@@H](O)[C@H](C)O2)[C@H](C)[C@@H](O[C@@H]2O[C@H](C)C[C@H](N(C)C)[C@H]2O)[C@](C)(O)C[C@@H](C)/C(=N\OCOCCOC)[C@H](C)[C@@H](O)[C@]1(C)O [Roxithromycin] (20 µM) | 0.00175 | 0.826 | 0.95 | 0.194 | 0.995 (inactive) | 0.0367 (active) | 0.0981 (active) | 0.576 (active) | 0.973 (inactive) | 0.909 (inactive) | 1 (inactive) | 0.123 (active) |
| O=C(CCCN1CCN(c2ccccn2)CC1)c1ccc(F)cc1 [Azaperone] (20 µM) | 1.12 | 1.24 | 0.974 | 1.12 | 1.01 (inactive) | 1.14 (inactive) | 0.963 (inactive) | 1.31 (inactive) | 0.987 (inactive) | 0.84 (inactive) | 1.01 (inactive) | 0.998 (inactive) |
| CC[C@H](C)[C@H](N)C1=N[C@H](C(=O)N[C@@H](CC(C)C)C(=O)N[C@H](CCC(=O)O)C(=O)N[C@H](C(=O)N[C@H]2CCCCNC(=O)[C@H](CC(N)=O)NC(=O)[C@@H](CC(=O)O)NC(=O)[C@H](Cc3cnc[nH]3)NC(=O)[C@@H](Cc3ccccc3)NC(=O)[C@H]([C@@H](C)CC)NC(=O)[C@@H](CCCN)NC2=O)[C@@H](C)CC)CS1 [Bacitracin] (20 µM) | 1 | 1.05 | 1.02 | 0.0384 | 0.999 (inactive) | 1.02 (inactive) | 0.0521 (active) | 1.18 (inactive) | 1.01 (inactive) | 1.01 (inactive) | 1 (inactive) | 0.0535 (active) |
| CC(C)(CO)[C@@H](O)C(=O)NCCCO [(D)-Panthenol] (20 µM) | 0.885 | 0.982 | 1.05 | 1.15 | 1.02 (inactive) | 0.993 (inactive) | 0.956 (inactive) | 0.964 (inactive) | 1.01 (inactive) | 1 (inactive) | 0.996 (inactive) | 0.999 (inactive) |
